PubChem BioAssay AID1903 (Southern Research Specialized Biocontainment Screening …, 2009)
Where “and” joins values, the source holds several entries; their conditions need not be identical. Equal values may be shown once. The campaign covered roughly 310,000 compounds. About 1,200 (0.39%) were called active. How the calls were made is not given here. The list is a sample of the results. Results with a measured potency or affinity are listed apart.

biological target: Large T antigen (Simian virus 40) (UniProt P03070); assay: SV40 large T antigen inhibitors, biochemical (AID 1903); settings: SV40 large T antigen ATPase/helicase inhibition assay; at 20 µM; hits give high values
Sequence (P03070 whole entry, looked up): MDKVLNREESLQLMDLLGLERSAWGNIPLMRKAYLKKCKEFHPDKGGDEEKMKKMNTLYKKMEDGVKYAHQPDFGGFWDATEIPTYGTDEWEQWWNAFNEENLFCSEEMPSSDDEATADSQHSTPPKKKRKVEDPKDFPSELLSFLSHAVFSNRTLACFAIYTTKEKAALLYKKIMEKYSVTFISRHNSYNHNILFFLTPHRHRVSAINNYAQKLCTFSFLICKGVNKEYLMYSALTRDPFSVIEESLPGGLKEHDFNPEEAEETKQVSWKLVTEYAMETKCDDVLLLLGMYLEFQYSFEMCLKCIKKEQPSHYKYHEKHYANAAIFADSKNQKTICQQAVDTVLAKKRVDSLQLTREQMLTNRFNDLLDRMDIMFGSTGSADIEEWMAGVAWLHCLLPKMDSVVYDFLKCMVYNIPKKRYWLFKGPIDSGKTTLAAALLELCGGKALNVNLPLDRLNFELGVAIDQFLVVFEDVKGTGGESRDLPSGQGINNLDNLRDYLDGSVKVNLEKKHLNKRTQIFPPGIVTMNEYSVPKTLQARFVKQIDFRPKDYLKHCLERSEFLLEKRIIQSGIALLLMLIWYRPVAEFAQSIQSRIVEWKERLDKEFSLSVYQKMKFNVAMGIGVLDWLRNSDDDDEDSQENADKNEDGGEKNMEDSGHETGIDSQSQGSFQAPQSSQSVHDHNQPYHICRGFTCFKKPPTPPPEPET

inhibition, inactive:
CCN1CCCC1CNC(=O)c1ccccc1Cl (stereo not given) -13.2%
COc1cccc(NC(=O)Cn2cnc3c(oc4nc5c(cc43)CCCC5)c2=O)c1 4.45%
CCNc1nc(NCC)nc(N/N=C/c2ccc(O)c(O)c2)n1 6.9%
CCNc1nc(NCC)nc(N/N=C/c2cc(OC)c(OC)c(OC)c2)n1 9.56%
OCc1ccccc1O[C@@H]1O[C@H](CO)[C@@H](O)[C@H](O)[C@H]1O 10.5%
[C-]#[N+][C@H](O[C@@H]1O[C@H](CO)[C@@H](O)[C@H](O)[C@H]1O)c1ccccc1 13.8%
C/C(=C1/SC(N2CCOCC2)=NC1=O)c1ccc(Br)cc1 -0.65%
CC1CCCCC1NC(=O)C1CCN(S(=O)(=O)c2cccc3nonc23)CC1 (stereo not given) 6.27%
COc1ccc(OC)c(/C=N/NC(=O)CC2C(=O)NN=C2C)c1 (stereo not given) 8.18%
CC1C(=O)NN=C1C(=O)N/N=C/c1cccs1 (stereo not given) 30%
COc1cc(OC)c(OC)cc1/C=N/NC(=O)CC1C(=O)NN=C1C (stereo not given) 8.13%
COc1ccc(/C=N\NC(=O)C2=NNC(=O)C2C)cc1 (stereo not given) 21.2%
CCCCC(CCCCl)C(=O)Nc1ccccc1 (stereo not given) 0.43%
CCN1CCCC1CNC(=O)COc1cc(=O)n(C)c2ccccc12 (stereo not given) -0.09%
CC(=O)C[C@H]1c2ccccc2S(=O)(=O)N1C1CCCC1 3.17%
CC(C)CCN1CCN(Cc2cccc3cccnc23)CC1CCO (stereo not given) -6.36%
CCN1CCN(C(=O)c2ccc(OCC(=O)Nc3ccc(F)cc3)c(OC)c2)CC1 4.11%
O=C1c2ccccc2CN1c1ccccc1 5.42%
COc1ccc(N2Cc3ccccc3C2=O)cc1 2.48%
CCN(Cc1ccccc1)S(=O)(=O)c1ccc(OC)c2ncccc12 11.3%
COc1cc(-c2noc(CCC(=O)NC3CCCCC3)n2)cc(OC)c1OC 25.3%
COc1ccc(C(=O)c2ccc(OC)c(N)c2)cc1N 8.57%
CN(C)c1ccc(Cl)cc1N 1.86%
O=C(CCS(=O)(=O)c1ccc(F)cc1)N1CCN(c2ccccc2)CC1 18.3%
CC(=C/c1ccc(C(C)C)cc1)/C=N/NC(=O)Cn1nc(C)cc1C 2.16%
CC(=O)Nc1sc(NC(=O)c2ccccc2)nc1-c1cccs1 6.41%
Nc1nc(-c2cccs2)c(CC(=O)O)s1 23.1%
O=[N+]([O-])c1cccc(C2(O)COc3ccccc3O2)c1 (stereo not given) 6.64%
CCn1c(COc2ccccc2)nnc1SCC(=O)NC1CCCCC1 8.87%
O=c1cc(CN2CCN(c3ccccc3)CC2)nc2scc(-c3ccccc3)n12 3.32%
CCOC(=O)C1CCN(Cc2cc(=O)n3c(-c4ccccc4)csc3n2)CC1 2.57%
Cc1ccc(N(C(=O)CNC(=O)c2ccco2)C(C(=O)NCC2CCCO2)c2ccccc2)c(C)c1 (stereo not given) 18.4%
CCN(CC)S(=O)(=O)c1ccc(Nc2nc3ccccc3n3nnnc23)cc1 -2.08%
N#CC1=C(S)N(c2ccccc2)C(c2ccc(-c3cccc(Cl)c3)o2)NC1=O (stereo not given) 34.4%
N#CC1=C(S)N(c2ccccc2)C(c2ccc(-c3cc(Cl)ccc3Cl)o2)NC1=O (stereo not given) 33.3%
Cc1cccc(N(CC(=O)N2CCCC2)S(C)(=O)=O)c1 7.43%
CSc1ccccc1NC(=O)CN(C)Cc1cccc(Cl)c1 8.82%
COc1ccc(N/C(C)=C/C(=O)c2ccccc2)cc1 9.38%
COc1ccc(C(=O)/C=C(\C)Nc2ccc3c(c2)OCO3)cc1 5.13%
CCCc1nc(C(C)(C)O)c(C(=O)O)n1Cc1ccc(-c2ccccc2-c2nn[nH]n2)cc1 -1.62% and 6.85%
Cc1c(/C=N/NC(=O)c2cccs2)c2ccccc2n1Cc1ccccc1Cl 14.4%
CN(Cc1ccccc1F)C(=O)c1sccc1-c1ccccc1 20%
CC(C)CNC(=O)NC1(C(F)(F)F)Oc2ccccc2O1 3.66%
CCOC(=O)Cc1csc(NC(=O)NC2(C(F)(F)F)Oc3ccccc3O2)n1 31.1%
O=C(Nc1ccc2c(c1)CCCN2C(=O)c1cccs1)c1c(F)cccc1Cl 13.1%
CCC(=S)/C=C1\Sc2ccc3ccccc3c2N1CCCS(=O)(=O)O 18.3%
Cc1c2ccccc2cc[n+]1CCCS(=O)(=O)[O-] 7.97%
COC(=O)[C@@H](NC(=O)NCc1ccccc1F)C(C)C -2.59%
COc1ccc(C(=O)N2CCN(S(=O)(=O)c3cc(Cl)ccc3OC)CC2)cc1 5.04%
Cc1nn(C)c(C)c1NC(=O)CSc1nc(-c2ccccc2Cl)nc2c1cnn2-c1ccccc1 8.57%
COc1ccc(/C=N/NC(=O)/C(=C/c2ccccc2)CCO)cc1 2.79%
COc1cc(/C=N/NC(=O)/C(=C/c2ccccc2)CCO)ccc1O 29.2%
O=C(COc1ccc(N2CC(C(=O)O)CC2=O)cc1)Nc1cccc(C(F)(F)F)c1 (stereo not given) -0.75%
CCOc1cc(/C=N/NC(=O)C(=O)N2CCCC2)ccc1O 29.3%
CCOc1cc(/C=N/NC(=O)COc2nc(C)cc(COC)c2C#N)ccc1O 25.5%
COc1ccc(/C=N/NC(=O)CCc2ccccc2)cc1O 29.5%
COc1cc(/C=N\NC(=O)CNC(=O)C(c2ccccc2)c2ccccc2)ccc1O 33.5%
COc1ccc(/C=N/NC(=O)CCc2n[nH]c(=O)[nH]c2=O)cc1OC 9.55%
COc1ccc(/C=N/NC(=O)CNc2n[nH]c(=O)[nH]c2=O)cc1OC 0.71%
Cc1cccc(N2CCN(S(=O)(=O)c3ccc4c(c3)CC(C)N4C(=O)C3CC3)CC2)c1C (stereo not given) 4.4%
